# Assay outcomes deposited in PubChem BioAssay by NMMLSC.
# Sampled rows, rich in hits. Any-hit rate of the full collection: about 1.2%.
# GSH bead fluor: compound fluorescence on glutathione beads, profiling panel, artefact control, biophysical, 488/530 nm, flow cytometry; GSH beads flow cytometry, compound fluorescence 488/530 nm; hits give high values; fluorescence (KMESF) at 10 µM; 190,000 tested, 0.25% active; in the data active = fluorescence above about 89;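 note: glutathione beads carrying GST-tagged Bcl family fusion proteins plus one bare bead set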
# RGS16-Gao: modulators of RGS16 binding to Galphao, primary screen, biochemical, human proteins, multiplexed bead flow cytometry | Regulator of G-protein signaling 16 (Homo sapiens) + Guanine nucleotide-binding protein … | bead-based flow cytometry RGS16-Galphao binding, fluorescence; actives lie on both sides | binding response (% of control), % at 10 µM | 220,000 tested, 0.38% active;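 note: Galphao activated by GDP with aluminum fluoride before binding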
# RGS8-Gao reg: RGS8-Galphao binding modulators, primary screen, biochemical, multiplexed bead flow cytometry; actives lie on both sides; response (percent of control binding), % at 10 µM; 220,000 tested, 0.34% active; AID 1423, 2008; in the data active = response below about 60% or above about 140%; inactive = in between;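 note: Galphao activated as the GDP aluminium fluoride complex binding bead-coupled RGS8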
# Target sequence (P09471 whole entry, looked up): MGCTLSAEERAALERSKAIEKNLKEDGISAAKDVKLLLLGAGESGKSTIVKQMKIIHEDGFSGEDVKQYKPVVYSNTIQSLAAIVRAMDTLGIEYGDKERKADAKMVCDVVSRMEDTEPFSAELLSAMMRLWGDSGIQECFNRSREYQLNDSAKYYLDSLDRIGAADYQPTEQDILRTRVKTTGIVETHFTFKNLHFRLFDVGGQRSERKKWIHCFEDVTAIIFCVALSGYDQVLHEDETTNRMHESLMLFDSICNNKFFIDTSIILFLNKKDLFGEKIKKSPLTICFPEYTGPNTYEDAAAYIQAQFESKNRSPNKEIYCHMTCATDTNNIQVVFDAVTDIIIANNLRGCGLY
# RGS4-Gao reg: modulators of RGS4 binding to Galphao, primary screen, biochemical, multiplexed bead flow cytometry | binding response (% of control), % at 10 µM | 220,000 tested, 0.33% active | AID 1415, 2008 | actives lie on both sides; in the data active = binding response below about 49% or above about 150%; inactive = in between;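 note: fluorescent Galphao activated with aluminum fluoride binding bead-coupled RGS4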
# RGS7-Gao reg: RGS7-Galphao binding modulators, primary screen, biochemical, multiplexed bead flow cytometry; 220,000 tested, 0.35% active; actives lie on both sides; Guanine nucleotide-binding protein G(o) subunit alpha (Homo sapiens), P09471; binding response (% of control), % at 10 µM; in the data active = binding response below about 49% or above about 150%; inconclusive = no clear call, values can overlap the other calls; inactive = in between;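 note: fluorescent Galphao held in activated GDP-AlF4 state binding bead-coupled RGS7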
# Avidin fluor: green autofluorescence of compounds with avidin beads – biophysical, 488/530 nm, flow cytometry, artefact control, profiling panel; 220,000 tested, 0.38% active; fluorescence (KMESF) at 10 µM; AID 1775, 2009; compound fluorescence 488/530 nm; hits give high values; in the data active = fluorescence above about 47
# RGS-Gao: modulators of RGS–Galpha-o binding, primary screen, biochemical, multiplexed beads, flow cytometry, RGS4/7/8/16/19. 1,600 tested, 99% active. shares compounds with RGS16-Gao. AID 1504, 2009. multiplexed bead flow cytometry. RGS4–Galpha-o binding response, % at 10 µM;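 note: fluorescently labeled Galpha-o bound to GDP with aluminium fluoride binding biotinylated RGS beads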
# Target sequence (P09471 whole entry, looked up): as above
# Target sequence (P49798 whole entry, looked up): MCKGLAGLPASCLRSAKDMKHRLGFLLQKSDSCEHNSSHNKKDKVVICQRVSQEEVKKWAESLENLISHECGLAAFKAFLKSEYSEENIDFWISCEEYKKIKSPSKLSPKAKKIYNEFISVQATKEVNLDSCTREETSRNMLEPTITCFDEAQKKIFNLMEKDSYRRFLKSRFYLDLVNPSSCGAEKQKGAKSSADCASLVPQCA
# Avidin counter: disruption of biotin probe capture by avidin, counter-screen for RGS protein interaction modulators, biochemical, flow cytometry, bead-based. shares compounds with RGS16-Gao. streptavidin beads, fluorescein-biotin binding. 1,700 tested, under 10 active. inhibition, % at 10 µM. AID 1783, 2009;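 active = inhibition above 50%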;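 note: median green fluorescence of gated singlet beads compared with DMSO control wells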
# RGS8-Gao single: RGS8-Galphao binding modulators, confirmation, biochemical, multiplexed bead flow cytometry, single concentration; shares compounds with RGS16-Gao; bead-based flow cytometry RGS8-Galphao binding, fluorescence; actives lie on both sides; binding response (% of control), % at 10 µM; 1,700 tested, 3% active; AID 1836, 2009; in the data active = binding response below about 72% or above about 130%; inactive = in between;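 note: Galphao activated as GDP AlF4 complex before binding bead RGS8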
# RGS7-Gao single: RGS7-Galphao binding modulators, confirmation, biochemical, multiplexed bead flow cytometry, single concentration; bead-based flow cytometry RGS7-Galphao binding; actives lie on both sides; response (percent of control binding), % at 10 µM; 1,700 tested, 7.8% active; shares compounds with RGS16-Gao; in the data active = response below about 75% or above about 130%; inactive = in between;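 note: fluorescent Galphao activated with GDP and aluminum fluoride binding bead-coupled RGS7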
# RGS16-Gao conf: modulators of RGS16-Galphao protein binding, confirmation, biochemical, single concentration, multiplexed bead flow cytometry; shares compounds with RGS16-Gao; bead-based flow cytometry; actives lie on both sides; response (% of control binding), % at 10 µM; 1,700 tested, 4% active; AID 1838, 2009; in the data active = response below about 74% or above about 130%; inactive = in between;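 note: Galphao activated as the GDP aluminium fluoride complex binding bead-coupled RGS16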
# RGS4-Gao single: modulators of RGS4-Galphao protein binding, confirmation, biochemical, single concentration, multiplexed bead flow cytometry | binding response (% of control), % at 10 µM | shares compounds with RGS16-Gao | 1,700 tested, 4% active | AID 1840, 2009 | actives lie on both sides; in the data active = binding response below about 74% or above about 130%; inactive = in between
# RGS19-Gao conf: regulators of RGS19-Galphao binding, confirmation, biochemical, single point, multiplexed bead flow cytometry. bead-based flow cytometry RGS19-Galphao binding; actives lie on both sides. response (percent of control binding), % at 10 µM. shares compounds with RGS16-Gao. 1,700 tested, 5% active; in the data active = response below about 50% or above about 160%; inactive = in between
# Numbers stand for hits; n = inactive; u = inconclusive; x = not tested or not shown; + = active, no number; [ ] = remark or other dose. Unless noted, the rule behind the calls is not given here.
SMILES,GSH bead fluor,RGS16-Gao,RGS8-Gao reg,RGS4-Gao reg,RGS7-Gao reg,Avidin fluor,RGS-Gao,Avidin counter,RGS8-Gao single,RGS7-Gao single,RGS16-Gao conf,RGS4-Gao single,RGS19-Gao conf
Cc1ccc(S(=O)(=O)NC(C)(C)CSc2ccccn2)cc1,n,13,n,n,n,n,87,n,n,n,n,n,n
O=C(Cn1cc2c(n1)CCCCC2)Nc1ccccc1Br,x,14,28,25,u,n,x,n,n,n,n,n,n
O=C(CSC1CC(=O)N(c2ccc(C(=O)O)cc2)C1=O)Nc1ccc(Cl)cc1 (stereo unspecified),n,n,n,n,241[activator],117,123,n,n,n,n,n,n
Cc1nc(-c2ccccc2Cl)sc1C(=O)/C=C/N(C)C,n,n,n,n,n,n,x,x,x,x,x,x,x
Cc1ccc(N=Nc2ccc(O)c3ncccc23)cc1C,n,n,n,n,n,n,x,x,x,x,x,x,x
Cc1ccccc1-n1c(SCC(=O)NC(N)=O)nc2sc(-c3ccccc3)cc2c1=O,n,-3.3,n,n,n,n,81,n,n,n,n,n,n
Cc1cc(-c2n[nH]c(=S)n2Cc2ccco2)n(C)n1,n,10.2,n,n,n,n,90.3,n,n,n,n,n,n
CCCN1C(=O)C2(SC(NC(C)=O)=NN2C(C)=O)c2cc(C)cc(C)c21 (stereo unspecified),x,n,n,n,u,n,x,n,n,n,n,n,n
Cc1cc([N+](=O)[O-])nn1CC(=O)NCCCn1ccnc1,n,n,n,n,269.1[activator],103,146.6,n,n,n,n,n,n
COc1ccc(OC)c(NC(=O)CSc2nnc(CNC(=O)COc3ccc(Cl)cc3)o2)c1,n,n,n,n,159.5[activator],68,105.2,n,n,n,n,n,n
CCCCCC(=O)NC(=S)Nc1ccc(NC(=O)c2ccco2)cc1,n,178.9[activator],n,n,n,n,110.5,n,n,n,n,n,n
Cc1cc2c(cc1C)-c1nnc(-c3ccc4ccccc4n3)n1C(C)(C)C2,n,n,n,n,n,n,x,x,x,x,x,x,x
CC(C)CC(NC(=O)c1ccccc1NC(=O)c1ccccc1)C(=O)O (stereo unspecified),n,n,n,n,n,n,x,x,x,x,x,x,x
CN(C)C(=O)NC(Nc1ccc(Cl)cc1Cl)C(Cl)(Cl)Cl (stereo unspecified),n,17,56,n,n,n,71,n,n,n,n,n,n
COc1ccccc1OCCOCCOc1c(C)cc(C)cc1Br,n,226.9[activator],n,n,n,n,110.3,n,n,n,n,n,n
CCN1CCN(Cc2cc(=O)oc3ccc(Cl)cc23)CC1,n,n,143.7[activator],n,n,n,108.3,n,n,n,n,n,n
c1ccc(-c2nccnc2-c2ccccc2)cc1,x,n,n,n,u,n,x,x,x,x,x,x,x
CC(C)N1CCc2c(sc(NC(=O)c3ccc(S(=O)(=O)N4CCc5ccccc54)cc3)c2C(N)=O)C1,n,n,n,n,153.2[activator],n,147.5,x,x,x,x,x,x
O=C1OCC2OC(O)C(O)C(O)C2OC(=O)c2cc(O)c(O)c(O)c2-c2c(O)c(O)c3oc(=O)c4c(c(O)c(O)c5oc(=O)c2c3c54)-c2c1cc(O)c(O)c2O (stereo unspecified),x,n,36.5,48.3,u,n,x,n,37.1,31.7,n,47.2,n
OC(CN1CCOCC1)c1ccc(F)cc1 (stereo unspecified),n,n,n,n,u,n,x,x,x,x,x,x,x
Cc1onc(-c2ccccc2Cl)c1C(=O)c1ccccc1,x,-15.7,7.7,-27.7,u,n,x,n,n,n,n,n,n
Cc1ccc(S(=O)(=O)N2CCOCC2)cc1C(=O)NCCCn1ccnc1,n,n,n,n,n,n,x,x,x,x,x,x,x
COc1ccc2nccc(/C=C/c3ccnc4ccc(OC)cc34)c2c1,x,n,n,n,u,n,x,x,x,x,x,x,x
CCn1c(Sc2nc(C)nc3scc(-c4cccs4)c23)n[nH]c1=O,n,x,x,x,x,x,x,n,n,n,n,n,n
CCOc1cc(/C=N/Nc2nc(-c3cccc(S(=O)(=O)N4CCCC4)c3)cs2)ccc1O,n,n,n,n,n,n,x,x,x,x,x,x,x
SMILES,GSH bead fluor,RGS16-Gao,RGS8-Gao reg,RGS4-Gao reg,RGS7-Gao reg,Avidin fluor,RGS-Gao,Avidin counter,RGS8-Gao single,RGS7-Gao single,RGS16-Gao conf,RGS4-Gao single,RGS19-Gao conf
CCc1nnc(NC(=O)c2cc(S(=O)(=O)N3CCOCC3)ccc2N2CCCCC2)s1,n,+[activator],393[activator],+[activator],+[activator],897,x,n,n,n,n,n,n
CN(C(=O)c1ccccc1OC1CCN(S(C)(=O)=O)CC1)C1CCOC1 (stereo unspecified),n,n,n,n,n,n,x,x,x,x,x,x,x
C/C(=N\OCc1ccccc1)c1c(O)cc(C(C)C)n(-c2ccccc2)c1=O,n,n,n,n,n,n,x,x,x,x,x,x,x
O=C(CSc1nnc2c(Cl)cc(Cl)cn12)N1CCN(c2ccc(F)cc2)CC1,n,n,n,n,n,n,x,x,x,x,x,x,x
Cn1ncc([N+](=O)[O-])c1C(=O)Nc1ccc(-c2nc3ccccc3[nH]2)cc1,n,x,x,x,x,x,x,n,n,n,n,n,n
Cc1ccc(NC(=O)c2ccc(F)cc2F)cc1NS(C)(=O)=O,x,n,n,n,u,n,x,x,x,x,x,x,x
